# From PubChem BioAssay
# G9a inh = G9a (human) methyltransferase inhibition. G9a H3K9 monomethylation, AlphaScreen, 2 h. AID 504332. Potency, µM (doses to about 102 µM), actives largely listed as inhibitors. Q96KQ7. 350,000 tested, 8.8% active; also: nearly all actives have a fitted effect of over 75% in size
#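 Quantitative HTS format: methyltransferase activity on a biotin-tagged H3K9 peptide is measured by AlphaScreen, using a rabbit anti-monomethyl-H3K9 antibody with streptavidin donor and anti-IgG acceptor beads. Final levels are 20 nM enzyme, 500 nM peptide, 20 uM SAM; 2 h RT.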
# GLS inhibitor = blocks human kidney-isoform glutaminase activity; GLS enzymatic activity, qHTS titration; Potency, µM (top dose mostly 45.5 µM), hits mostly inhibitors; 410,000 tested, 0.21% active; AID 624170
#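 Assay buffer: 45 mM KH2PO4 pH 8.2, 0.02% Tween-20. hKGA acts on L-glutamine (1 mM solution added); product glutamate is reported by an oxidase/peroxidase Amplex Red coupling, with fluorescence taken at baseline and 30 min.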
# BAZ2B block = BAZ2B (human) inhibition; 360,000 tested, 4.4% active; Potency, µM (doses to about 114 µM), usual class: inhibitors; AlphaScreen BAZ2B-H3K14Ac peptide displacement; Q9UIF8; also: nearly all actives have a fitted effect of over 60% in size
#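 In this displacement format the biotinylated H3(5-23) peptide acetylated at Lys14 serves as ligand at 50 nM, with BAZ2B at 50 nM in PBS pH 7.4 containing 0.01% Tween-20. Donor and acceptor beads are 10 ug/mL final.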
# HP1b binding inh = HP1-beta chromodomain-methylated histone interaction inhibition | P83916 | AlphaScreen HP1-beta / biotin-H3K9me3 peptide binding | Potency, µM (doses to about 114 µM), most hits filed as inhibitors | 390,000 tested, 0.56% active | AID 540317; also: nearly all actives have a fitted effect of over 70% in size
#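 HP1-beta protein (50 nM final) preincubated 30 min at room temperature with biotinylated H3(1-18)K9me3 peptide (50 nM) in PBS pH 7.4, 0.01% Tween-20, then compound added for 30 min. AlphaScreen streptavidin donor/nickel chelate acceptor beads (10 ug/mL final), 30 min dark, luminescence read.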
# JMJD2A Tudor = JMJD2A Tudor domain (human) inhibition. AID 504339. 390,000 tested, 4.4% active. Potency, µM (highest dose often 114 µM), hits mostly inhibitors. AlphaScreen JMJD2A-Tudor / H3K4me3 peptide binding. O75164; also: nearly all actives have a fitted effect of over 50% in size
# A number is an active result; i = inactive; ? = inconclusive; nt = not tested or not shown; ! = a repeat was not active; [ ] = dose if it differs, or a comment. Compounds with a hit are over-represented: about 10% of the library has one in this group of screens. Calls follow the shape of the dose curve; as a rule, active = well fitted curve in the direction sought with a large enough effect; inconclusive = small, poorly fitted or top-dose-only effect, or another doubt; inactive = no such curve, though single readings can be large; an effect the other way counts as inactive or inconclusive.
SMILES,G9a inh,GLS inhibitor,BAZ2B block,HP1b binding inh,JMJD2A Tudor
CCCNC(=O)C1(C)CCCN(Cc2ccc(C(=O)OCC)o2)C1 (stereo unspecified),nt,i,nt,nt,nt
COc1ccc(OC)c(NC(=O)CCn2c(=S)[nH]c3ccccc3c2=O)c1,i,i,i,i,i
O=C(CSc1nnc(SCc2cccc3ccccc23)s1)Nc1ccc(C(=O)O)cc1,?,?,?,?,13µM
CC(=O)OC1CC[C@@]2(C)C(CC[C@@]3(C)C2CC=C2C4CC(C)(C)CC[C@]4(C(=O)O)CC[C@@]23C)C1(C)C (stereo partly specified),i[2.33 µM],nt,nt,nt,nt
COCCCN1C(=O)/C(=C\c2ccc3c(c2)OCO3)C(C(=O)OC)=C1C,i,i,i,i,i
CC(=O)c1cc(-c2ccccc2)n(CCC(=O)NCc2cccs2)c1C,i[12.7 µM],i,50.1µM,i,i
COc1ccc(NC(=O)c2ccccc2NS(=O)(=O)c2ccc(C)cc2)c([N+](=O)[O-])c1,3.16µM,i,?,i,?
COP(=O)(OC)c1ccc(NCc2cc(O)ccc2O)cc1,nt,?,nt,?,3.55µM
Nc1nc(Sc2c([N+](=O)[O-])cc(C(F)(F)F)cc2[N+](=O)[O-])n[nH]1,nt,i,i,i,i
CCOc1ccccc1NC(=O)Nc1cc2c(cc1N1CCCCC1)n(CC)c(=O)n2CC,?,i,?,?,?
Cc1ccsc1C1C=C(c2cccc(Br)c2)Nc2ncnn21 (stereo unspecified),10µM,i,i,i,i
O=C(N/N=C/c1sc2ccccc2c1O)c1ccccc1,?,i,?,i,?
O=S(=O)(Nc1cc(Sc2ncn[nH]2)c(O)c2ccccc12)c1ccccc1,1.41µM,i,28.2µM,3.55µM,3.55µM
CC(=O)c1ccc(N2CCN(C(=O)c3cc(S(=O)(=O)N4CCCCCC4)cn3C)CC2)cc1,i,i,i,i,i
CC(C#N)(NC(=O)CN1CCN(S(=O)(=O)c2cccc(F)c2)CC1)C1CC1 (stereo unspecified),nt,i,nt,nt,nt
CCN(CC)CCCNC(=O)CSc1nc(-c2ccc(OC)cc2)cc(C(F)(F)F)n1,i,i,i,i,i
CC(C)(C)S(=O)N1Cc2cc(C(=O)NCC(F)(F)F)nc(-c3cccc(-c4cccc(F)c4)c3)c2[C@H]1CCO (stereo partly specified),nt,i,nt,nt,nt
CSCc1cccc(C(=O)OC(C)C(=O)Nc2c(C)n(C)n(-c3ccccc3)c2=O)c1 (stereo unspecified),8.91µM,i,i,i,i
CCOc1ccc(-c2nnc(SCC(=O)NCCC(C)C)nc2-c2ccc(OCC)c(OC)c2)cc1OC,?,i,i,i,i
CC(C)Oc1cccc(C(=O)Nc2ccc3oc(-c4ccccc4)nc3c2)c1,i,i,i,i,i
O=C(Nc1nc(=O)c2ccccc2s1)c1ccc(F)cc1,1.8µM,i,?,i,?
COc1cccc(N2CCN(C(=O)/C=C/c3ccco3)CC2)c1,28µM,i,50µM,i,i
O=C(OCc1ccccc1)N1CCC2CC1c1cc(N3CCCCC3)ccc12 (stereo unspecified),nt,i,nt,?,28.2µM
CCCN(C(=O)c1c(C)oc2ncn(CC(C)C)c(=O)c12)c1ccccc1C,i,i,i,i,i
O=C(N/N=C/c1ccc(OCc2ccccc2)cc1)c1ccncc1,i,i,i,i,i
SMILES,G9a inh,GLS inhibitor,BAZ2B block,HP1b binding inh,JMJD2A Tudor
CC(C)(C)C1CCc2c(sc(NC(=O)c3cc(C4CC4)on3)c2C#N)C1 (stereo unspecified),79.4µM,i,i,i,i
CC1(C)CC(=O)C=C(Nc2ccc(O)c(C(=O)O)c2)C1,45µM,i,i,i,i
Cc1noc(NS(=O)(=O)c2ccc(N/C=C\C(=O)c3ccncc3)cc2)c1C,50.1µM,i,i,i,i
Cc1cc(C)n(/N=C\c2c(O)ccc3ccccc23)c(=O)c1C(N)=O,1.1µM,i,i,i,89µM
CC(=O)c1ccc(NC(=O)CNCC(c2ccccc2)N(C)C)cc1 (stereo unspecified),14.1µM,i,i,i,2.82µM
COc1ccc(/C(C)=N/Nc2ccc(C(=O)O)cc2)c(OC)c1,1.6µM,i,i,i,i
CC(C)C(N)c1csc(NC(=O)Nc2ccc(OC(F)(F)F)cc2)n1 (stereo unspecified),nt,i,nt,nt,nt
COc1nc(OC)nc(N2CCC(C(=O)NCc3ccco3)CC2)n1,i[12.7 µM],i,i,i,i
N#C/C(=C(/O)C(Cl)(Cl)Cl)c1nc2ccccc2[nH]1,i,i,i,i,50.1µM
COc1ccc(CN2CCN(C(=O)c3ccccc3C(=O)c3ccccc3)CC2)cc1F,nt,i,nt,nt,nt
CCOC(=O)C1(Cc2ccccc2C(F)(F)F)CCN(C(C)CCn2cccn2)CC1 (stereo unspecified),nt,i,44.7µM,i,i
CC(=O)c1cccc(-c2cnc3c(NC=O)cc(-c4ccc(F)cc4)cn23)c1,nt,i,nt,nt,nt
COC(=O)c1[nH]c2cc(OC)ccc2c1N,3.5µM,i,i,i,?
CN1CC=C2C(C#N)=C(N)C(C#N)(C#N)[C@H](c3cccc(Cl)c3)C2C1 (stereo partly specified),25.1µM,i,i,i,i
Cc1ccc(NC(=S)N(CCN2CCCCC2)Cc2ccco2)cc1Cl,50µM,i,i,i,i
Cc1ccc(F)cc1NC(=O)N1c2ccccc2NC(=O)CC1C (stereo unspecified),i,i,i,i,i
NC(c1csc(Nc2cc(NCCCO)ncn2)n1)c1ccccc1Cl (stereo unspecified),nt,i,nt,nt,nt
CCN1C(=NCCCCO)N[C@@H](c2cccc(C(F)(F)F)c2)C(C(=O)OC)=C1C,i[12.7 µM],i,?,i,?
OCCN=c1cc(-c2ccccc2)oc2ccc(Cl)cc12,i[0.501 µM],i,?,i,i
Nc1ccn([C@@H]2O[C@H](CO)[C@@H](O)C2O)c(=O)n1 (stereo partly specified),11µM!,i,i,i,i
N#CCCN1CCN(C(=S)c2ccc(-c3ccc(Cl)c(Cl)c3)o2)CC1,?,i,nt,?,50.1µM
COc1ccc2c(c1)CC/C(=C\C=C\c1ccccc1)C2=O,?,i,i,i,i
CCc1nn(CC(=O)Nc2cccc(C(C)=O)c2)c(=O)c2cc3sccc3n12,?,i,i,i,i
FC(F)(F)c1nc2cc3nc4ccccc4[nH]c3cc2n1,40µM,i,i,i,i
Cc1[nH]c2ccccc2c1/C=N/Nc1nc(Nc2ccc(F)cc2)nc(N2CCOCC2)n1,?,i,50.1µM,i,i[11.4 µM]
O=C(CC1SC(=O)N(c2ccccc2)C1=O)Nc1ccc(Br)cc1 (stereo unspecified),nt,?,?,i,i
Cc1ccc(Nc2nnc(SCC(=O)NCCN3C(=O)CSC3=O)s2)cc1C,28µM,i,i,i,i
O=C(O)c1ccc(Cn2cc(/C=C\[N+](=O)[O-])c3ccccc32)o1,39.8µM,i,?,i,i
CC(C)N1CCCC(C)(C(=O)Nc2cccc(Oc3ccccc3)c2)C1 (stereo unspecified),nt,i,nt,nt,nt
O=S(=O)(O)c1cc(O)c2c(O)c(N=Nc3cc(Cl)ccc3O)c(S(=O)(=O)O)cc2c1,10µM,i,11µM,20µM,10µM
